# High-throughput results (PubChem)
# Compounds with a hit are over-represented: about 19% of the library has one in this group of screens.
# TDP1 cell CPT = growth inhibition of DT40 Tdp1-/-;hTDP1 cells with camptothecin (screen for TDP1 inhibitors). chicken DT40 Tdp1-/-;hTDP1 cells + 20 nM CPT, ATP luminescence, 48 h. Potency, µM (doses to about 46.2 µM), inactives show at the top dose activity change, negative = growth inhibition, usual class: inhibitors. 12% of 420,000 active. AID 686979; further: potency means the concentration at half of the fitted maximal effect; nearly all actives have a fitted effect of over 55% in size
#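 Chicken DT40 Tdp1-/- cells complemented with human TDP1, 400 cells/well, exposed to compounds plus 20 nM camptothecin for at least 48 h at 37 C; viability read as ATP content by CellTiter-Glo luminescence.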
# HT1080 IDH1KD tx = toxicity to HT-1080 IDH1 knockdown cells (counter line) | AID 686971 | 2% of 360,000 active | HT-1080 IDH1 knockdown viability, ATP luminescence, 48 h | Potency, µM (highest dose often 46.1 µM), for the others: at the highest dose activity, negative = toxicity, actives largely listed as cytotoxic;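 further: potency means the concentration at half of the fitted maximal effect; 0% = DMSO wells and -100% = cell-free medium wells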
#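 IDH1KD HT-1080 cells, 750/well, RPMI + 5% FBS; compound pinned after 2 h settling; 48 h, 37 °C; CellTiter-Glo luminescence; % activity normalised to DMSO and no-cell wells; curves fitted, classed by r2 and efficacy.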
# IL-1B inflam inh = inhibitors of inflammasome signaling (IL-1 beta secretion); THP-1 LPS/ATP IL-1B secretion, AlphaLISA, 16 h; hits give low values; activity change, % at 57.5 µM; 4.7% of 360,000 active; in the data active means activity change below about -50%; inconclusive means mostly about -30% to -49%
#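 THP-1 cells pretreated 1 hr with compounds (up to 57.5 uM final), then stimulated with LPS (250 ng/mL final) plus ATP (1.25 mM final); secreted IL-1B measured by AlphaLISA after 16 hr, decreased signal indicating inhibition.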
# HT1080-NT tox = kills 2HG-producing HT-1080-NT fibrosarcoma cells; HT-1080-NT fibrosarcoma viability, CellTiter-Glo ATP luminescence, 48 h; Potency, µM (top dose mostly 46.1 µM), inactives show at the top dose activity, negative = less viability, most hits filed as cytotoxic; 1.6% of 360,000 active; AID 686970;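 further: NT is the 2HG producing partner of a matched IDH1 knockdown line; potency means the concentration at half of the fitted maximal effect; 0% = DMSO-treated cells and -100% = media-only wells without cells; nearly all actives have a fitted effect of over 55% in size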
#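 750 cells/well, RPMI + 5% FBS; 2 h settle, compound pin-transfer, 48 h at 37 degrees C. CellTiter-Glo 10 min RT, luminescence. Normalized to DMSO and media-only wells.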
# DT40 TDP1 no CPT = qHTS for Inhibitors of human tyrosyl-DNA phosphodiesterase 1 (TDP1): qHTS in cells in absence of CPT. Potency, µM (top dose mostly 46.2 µM), for inactives: at the top dose activity change, negative = growth inhibition, most hits filed as inhibitors. DT40 Tdp1-/- hTDP1 cells, no CPT, ATP luminescence, 48 h. 15% of 420,000 active; further: potency means the concentration at half of the fitted maximal effect; nearly all actives have a fitted effect of over 55% in size
#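 Compound effects on proliferation are scored in DT40 Tdp1-/-;hTDP1 cells in the absence of CPT. ATP levels (CellTiter-Glo luminescence) are recorded after a ≥48 hr, 37 °C incubation.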
# * hit, by the source's call; ? = inconclusive; . = no result shown; [ ] = dose if it differs, or a comment. Unless noted, the call rests on the fitted dose curve; in most records, active means well fitted curve in the direction sought with a large enough effect; inconclusive means small, poorly fitted or top-dose-only effect, or another doubt; inactive means no such curve, though single readings can be large; an effect the other way counts as inactive or inconclusive. Unless noted, on the % scale 0 is the no-effect control and ±100 the full control effect.
SMILES,TDP1 cell CPT,HT1080 IDH1KD tx,IL-1B inflam inh,HT1080-NT tox,DT40 TDP1 no CPT
COc1ccc(NC(=O)c2cc(-c3cc(F)ccc3OC(C)C)n[nH]2)cc1OC,?,?,-18,-25%,?
CCN1CCN(Cc2ccc(NC(=O)c3cc(NC(=O)C4=NN(c5ccccc5)C(=O)C4)cc(OC)c3)cc2C(F)(F)F)CC1,?,-2%,-3,-3%,?
Cc1cc(C)cc(NC(=O)CCn2c(=S)[nH]c3ccccc3c2=O)c1,-27%,-12%,-18,-10%,-19%
CN1CC(=O)NC1=N,10%,.,.,.,14%
COCC(C)NC(=O)NC(=O)c1ccc(Cl)cc1 (centres undefined),?,?,11,2%,-20%
Cc1ccccc1CC(=O)c1ccc(O)c(C)c1O,-21%,?,-55*,?,?
O=C(O)Cc1ccc(NC(=S)Nc2ccc(Br)cc2Cl)cc1,-1%,1%,-12,1%,-10%
O=C(Oc1ccc(NC2=C(Cl)C(=O)c3ccccc3C2=O)cc1)c1ccc([N+](=O)[O-])cc1,8.2µM*,-8%,3,-14%,7.3µM*
COc1ccccc1NC(=O)CCc1nc2sc3c(c2c(=O)[nH]1)CCCC3,12µM*,-19%,23,-27%,2.9µM*
Nc1nc2cc(S(=O)(=O)NC3=NCCCCC3)ccc2s1,15µM*,2%,?,22%,13µM*
CCON1C(=O)C(C)(C)N(OCC)C(=O)C1(C)C,?,8%,22,18%,12µM*
O=C1NC(Cc2ccc(O)cc2)c2nc3cc(Cl)ccc3c(=O)n2-c2ncccc21 (centres undefined),?,?,-12,-29%,?
CCc1nn(CCCC(=O)NC2CCCCC2C)c(=O)c2cc3occc3n12 (centres undefined),?,4%,3,5%,26µM*
CC1(C)c2[nH]c3ccccc3c2C[C@H]2C(=O)N(CCCCCO)CC(=O)N21,-4%,-2%,-8,-1%,11%
COc1ccc(-c2noc(CC(=O)Nc3cc(OC)ccc3OC)n2)cc1,23µM*,.,.,.,16µM*
CCN1CCN(Cc2c(O)ccc3c(C)cc(=O)oc23)CC1,-8%,3%,-1,4%,-26%
COc1ccc(NC(=O)c2ccc(F)c(F)c2)c2ccccc12,-24%,11%,14,?,-25%
COC1CCN(Cc2c(C(=O)N3CCN(C4CCCCC4)CC3)nc3ccccn23)CC1,-12%,2%,16,4%,13%
CN1CCN(c2ccccc2NC(=O)C(Cc2ccccc2)n2cccc2)CC1 (centres undefined),26µM*,-13%,-30,-17%,?
CC1CCN(c2oc(-c3cccs3)nc2S(=O)(=O)c2ccccc2)CC1,?,.,.,.,21µM*
Cc1ccc(CN2C(=O)C(O)(CC(=O)c3ccc(C)cc3)c3ccccc32)cc1 (centres undefined),5.8µM*,.,.,.,2.6µM*
O=C(C#Cc1ccccc1)c1ccccc1,0.73µM*,18µM*,-108*,?,0.58µM*
COc1cc2cnc(-c3ccccc3)c(-c3ccc([N+](=O)[O-])cc3)c2cc1OC,?,-1%,-10,5%,?
CCN(c1ccccc1C)S(=O)(=O)c1ccc(N2CCCCS2(=O)=O)cc1,2%,.,.,.,-27%
Cn1c(=O)c2c(nc(SCC(=O)Nc3ccc(OC(F)(F)F)cc3)n2Cc2cccc(C(F)(F)F)c2)n(C)c1=O,10µM*,.,.,.,8.2µM*
SMILES,TDP1 cell CPT,HT1080 IDH1KD tx,IL-1B inflam inh,HT1080-NT tox,DT40 TDP1 no CPT
O=C(COc1ccccc1F)Nc1ccccc1C(=O)NC1CC1,-27%,7%,0,0%,-27%
CC1=NS(=O)(=O)NC(C)(C)C1,5%,10%,13,4%,1%
CN(c1ccccc1)S(=O)(=O)c1cccc(NS(=O)(=O)c2cccc(C(=O)O)c2)c1,1%,-2%,-11,-6%,0%
O=C(Nc1ccc(N2CCCC2)cc1)c1ccc(Cl)cc1Cl,0%,22%,-10,26%,-5%
O=C(/C=C/c1ccccc1Cl)Nc1cccc(O)c1,?,-3%,-13,-6%,?
COc1ccccc1OCC(=O)NCC1(N2CCOCC2)CCCCC1,?,.,.,.,-56%
O=C(CSc1cccc2cccnc12)Nc1ccc(S(=O)(=O)N2CCOCC2)cc1,?,?,-101*,?,?
CNC(=O)c1ccsc1NC(=O)C1CCN(S(=O)(=O)c2ccc(Cl)s2)CC1,16µM*,?,23,?,?
COc1cccc(N2CCN(S(=O)(=O)c3ccc(-c4cnc(C5CC5)o4)cc3)CC2)c1,-20%,0%,23,-4%,0%
COc1cc(CN2C[C@@H](CO)O[C@@H](n3cnc4c(NCCCO)ncnc43)C2)cc(OC)c1OC,1%,4%,-18,15%,4%
Cc1cccc(C)c1NC(=O)C1c2ccccc2OCC(=O)N1Cc1ccc2c(c1)OCO2 (centres undefined),-5%,-2%,-12,-1%,-29%
COc1cc(OC)cc(-c2c(-c3cccs3)c3cc(-c4cnc(N)nc4)ccc3n2C)c1,23µM*,?,-4,?,?
CC(C)Nc1nnc(SCC(=O)N2CCN(C(=O)c3ccco3)CC2)s1,0%,16%,5,-2%,0%
CNc1ccc(-c2cccc(CO)c2)cn1,?,9%,-5,19%,-14%
O=C(NCCc1nnc2ccc(N3CCCC3)nn12)c1ccccc1,-8%,-6%,3,-9%,-9%
CSc1nc(-c2ccc(N(C)C)cc2)c(C#N)c(=O)n1C,-18%,-1%,-6,3%,?
O=C(NCc1cccnc1)c1ccc(S(=O)(=O)N2CCOCC2)cc1,-6%,-2%,22,7%,-16%
COc1ccc(-c2nn(Cc3ccccc3)cc2C(=O)N2CCN(c3ncccn3)CC2)cc1,?,3%,-14,11%,?
COC(=O)[C@]12CCCCC=C1N(Cc1ccccc1)C(=O)[C@H](CC(=O)NCCCCc1ccccc1)C2,23µM*,?,-20,?,?
Cc1ccccc1-n1nnnc1Sc1nnnn1-c1ccccc1,12µM*,15µM*,-116*,?,8.2µM*
